According to PubChem BioAssay:
The source made the active and inactive calls.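 Rule for the calls: active = primary screen active and over 50% activation in each of two duplicate runs; inactive = the rest.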

tested on: transient receptor potential cation channel C4 beta (TRPC4), mouse; test: TRPC4 cation channel opening, second retest – cell-based, second round, Fluo4, HEK293 TRPC4beta/mu-opioid, 1 µM, confirmation (AID 2461); settings: Fluo4 calcium fluorescence, at 1 µM; hits give high values;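 for activation: 0% = wells without test compound as baseline of integrated fluorescence ratio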

Row | Structure (SMILES) | outcome | activation
1 | CC(C)c1ccc(NC(=S)N(C)CCc2ccccn2)cc1 | inactive | 
2 | CCN1CCN(c2ccc(S(=O)(=O)N3CCCCC3)cc2NC(=O)COc2ccccc2)CC1 | inactive | 
3 | COC(=O)c1ccccc1N=Nc1c(N)[nH][nH]c1=O | inactive | 
4 | CCc1nc(NCCc2ccccn2)c2nnn(Cc3ccccc3F)c2n1 | inactive | 
5 | COC(=O)c1ccc(N2CCN(C)CC2)c(NC(=O)COc2ccccc2)c1 | inactive | 
6 | CCC1(c2ccc(F)cc2)NC(=O)N(CC(=O)c2cc(C)n(C3CC3)c2C)C1=O (stereo not given) | inactive | 
7 | CCOC(=O)C1(CC2CCCCO2)CCN(Cc2c(C)cc(C)cc2-n2cccn2)CC1 (stereo not given) |  | 103% (active)
8 | Cc1ccc(Cl)cc1NC(=O)CNCC(c1ccccc1)N(C)C (stereo not given) | inactive | 
9 | CCOC(=O)C1(CCOc2ccccc2)CCN(Cc2ccc3c(c2)OCCO3)CC1 | inactive | 
10 | CCOc1ccccc1CN1CCNC(=O)C1CC(=O)N(C)CCc1ccccn1 (stereo not given) |  | 76% (active)
11 | CN(CCc1ccccn1)C(=O)CC1C(=O)NCCN1Cc1ccccc1C(F)(F)F (stereo not given) | inactive | 
12 | Cc1ccc(C)c(OCCCCCn2ccnc2)c1 | inactive | 
13 | O=C(C1CCCN(Cc2ccccc2F)C1)N1CCc2ccccc2C1 (stereo not given) |  | 98% (active)
14 | CCOC(=O)C1(CCCc2ccccc2)CCN(Cc2cn(CC)nc2C)CC1 |  | 76% (active)
15 | NCCSc1c(-c2ccc(Cl)cc2)[nH]c2ccccc12 | inactive | 
16 | CN(C)CCCN(C(=O)c1ccc(C(=O)c2ccccc2)cc1)c1nc2ccc(F)cc2s1 | inactive | 
17 | COc1ccc(-c2nn(-c3ccccc3)cc2CNCc2cccnc2)c(F)c1 | inactive | 
18 | Cc1cc(Br)ccc1OCCn1ccnc1 | inactive | 
19 | C=CCn1c(CCNC(=O)C(C)(C)C)nc2ccccc21 | inactive | 
20 | Cc1cc(Cl)cc(C)c1OCCCCn1ccnc1 | inactive | 

Row | Structure (SMILES) | outcome | activation
21 | Cc1sc2nc(CSc3ccccc3)nc(NCCN(C)C)c2c1C | inactive | 
22 | CCN1CCN(c2c(S(=O)(=O)c3ccc(C)c(C)c3)cnc3ccc(F)cc23)CC1 | inactive | 
23 | Cc1ccc(C)c(OCCCCn2ccnc2)c1 | inactive | 
24 | Cc1ccccc1NC(=S)NCCc1ccccn1 | inactive | 
25 | CN(C)C(CNC(=O)Cc1cccc(C(F)(F)F)c1)c1ccco1 (stereo not given) | inactive | 
26 | CCOc1ccccc1CN1CCNC(=O)C1CC(=O)NCCc1ccccn1 (stereo not given) | inactive | 
27 | CCOc1ccc2ncc(C(=O)c3ccc(OC)cc3)c(N3CCN(CC)CC3)c2c1 | inactive | 
28 | Cc1cc(NC(=O)CN2CCc3ccccc3C2)nc2c1c(=O)oc1ccccc12 | inactive | 
29 | Cc1ccccc1C(=O)NNC(=S)NC(=O)c1ccccc1 | inactive | 
30 | CCOC(=O)C1CCCN(C(c2ccccn2)c2c(C)[nH]c3ccccc23)C1 (stereo not given) | inactive | 
31 | COc1cc(/C=C/C(=O)c2ccc3c(c2)OCO3)cc(Cl)c1O | inactive | 
32 | CN(C)C(CNC(=O)/C=C/c1cccc(Cl)c1)c1ccccc1 (stereo not given) |  | 83% (active)
33 | COc1ccc(C(=O)NC(=S)NNC(=O)c2c(-c3ccccc3)noc2C)cc1 | inactive | 
34 | O=S(=O)(c1ccc(Cl)cc1)N1CCN2CCCC2C1 (stereo not given) | inactive | 
35 | Cc1ccc(-n2cc(CNCC3CC(=O)N(C4CC4)C3)c(-c3cccc(C)c3)n2)cc1 (stereo not given) | inactive | 
36 | CCCCCSc1nnc2c(n1)OC(c1cccn1C)N(C(C)=O)c1ccccc1-2 (stereo not given) | inactive | 
37 | CCCCC(c1nnnn1CC1CCCO1)N1CCN(c2nc3ccccc3s2)CC1 (stereo not given) | inactive | 
38 | CCN(CCCNS(=O)(=O)c1cc(-c2cc(C)no2)ccc1C)Cc1ccccc1 |  | 96% (active)
39 | COc1ccc(-c2nc(CN3CCC(C(=O)NC4CCCC4)CC3)c(C)o2)cc1OC |  | 70% (active)
40 | CCN(CC)CCSc1nc2ccc(OC)cc2[nH]1 |  | 60% (active)
